# Reference: PubChem BioAssay AID588835 (The Scripps Research Institute Molecular Screening Center, 2011)
# Activity calls are given as the source filed them. How the calls were made is not given here.
# Target: Prolyl endopeptidase (Mus musculus) (UniProt Q9QUR6)
# Assay: in situ PREP and ABHD6 off-target inhibition, dose response, selectivity assay for PME-1 inhibitor project, cell-based, fluorescence, gel-based ABPP (AID 588835)
# Settings: in situ gel-based competitive ABPP; series mostly up to 10 µM
# Chain of Prolyl endopeptidase (Mus musculus) (Q9QUR6 whole entry, looked up): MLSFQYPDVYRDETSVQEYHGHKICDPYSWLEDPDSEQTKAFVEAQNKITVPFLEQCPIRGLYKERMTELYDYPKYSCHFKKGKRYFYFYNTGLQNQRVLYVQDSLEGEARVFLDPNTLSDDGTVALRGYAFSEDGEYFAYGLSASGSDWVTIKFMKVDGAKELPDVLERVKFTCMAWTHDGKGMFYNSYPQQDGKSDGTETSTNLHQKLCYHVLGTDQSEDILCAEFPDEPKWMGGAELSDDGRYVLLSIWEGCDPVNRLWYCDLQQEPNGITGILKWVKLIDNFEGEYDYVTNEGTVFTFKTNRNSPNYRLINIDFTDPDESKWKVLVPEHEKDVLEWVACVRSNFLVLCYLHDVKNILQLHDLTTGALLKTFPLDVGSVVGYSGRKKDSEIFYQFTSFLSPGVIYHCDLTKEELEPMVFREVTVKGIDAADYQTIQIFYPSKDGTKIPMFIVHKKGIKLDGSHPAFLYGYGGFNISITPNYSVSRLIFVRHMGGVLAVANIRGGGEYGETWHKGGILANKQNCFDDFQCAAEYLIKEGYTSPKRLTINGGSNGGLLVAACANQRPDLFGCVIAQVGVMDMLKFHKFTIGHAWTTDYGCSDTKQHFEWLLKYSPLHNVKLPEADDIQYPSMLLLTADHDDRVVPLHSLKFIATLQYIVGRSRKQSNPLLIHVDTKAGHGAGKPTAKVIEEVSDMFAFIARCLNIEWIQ
smiles,measurement,value
CC[C@@]1(c2ccc(C)cc2)C(=O)N(C(=O)OC(C)C)N1C(=O)OC(C)C,outcome,inactive
